High-throughput results deposited in PubChem by National Center for Advancing Translational Sciences (NCATS).
D1 potentiator = human D1 dopamine receptor positive modulation; P21728; HEK293 TREx D1 cells, calcium flux, dopamine EC20 potentiation; potentiation, % at 10 µM; 0.036% of 360,000 active; AID 504651; in the data active means potentiation above about 30%; further: 0% is about no effect
D1 antagonist = human D1 dopamine receptor antagonism. HEK293 TREx D1 cells, calcium flux, dopamine EC80; active compounds read low. 3.2% of 360,000 active. AID 504652. activity change, negative = inhibition, % at 10 µM; in the data active means activity change below about -30%; further: on the % scale 0 is the no-effect control and ±100 the full control effect
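Compound effects on dopamine-evoked calcium signalling were measured in tetracycline-induced HEK293 Trex D1 cells. Dopamine at EC80 followed a 180 s compound pre-read, and fluorescence was tracked kinetically for 180 s more.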
D3 antag = antagonists of human D3 dopamine receptor; D3R cells, DiscoveRx beta-arrestin luminescence, antagonist mode; active compounds read low; max response, negative = inhibition, %; 2.5% of 360,000 active; AID 652054; in the data active means max response below about -50%; inconclusive means no clear call, values can overlap the other calls; further: on the % scale 0 is the no-effect control and ±100 the full control effect
Target sequence (P35462 whole entry, looked up): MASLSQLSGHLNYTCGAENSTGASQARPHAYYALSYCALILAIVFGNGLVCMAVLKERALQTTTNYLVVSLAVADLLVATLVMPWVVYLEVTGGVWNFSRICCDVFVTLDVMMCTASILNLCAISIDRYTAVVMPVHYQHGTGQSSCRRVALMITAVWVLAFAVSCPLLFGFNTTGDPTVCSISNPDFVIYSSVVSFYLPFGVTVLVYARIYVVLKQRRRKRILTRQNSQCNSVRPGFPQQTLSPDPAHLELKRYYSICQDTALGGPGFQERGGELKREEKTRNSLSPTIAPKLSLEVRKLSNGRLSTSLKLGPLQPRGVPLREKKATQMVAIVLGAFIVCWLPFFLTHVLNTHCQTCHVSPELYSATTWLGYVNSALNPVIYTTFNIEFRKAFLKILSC
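Cells plated overnight at 1500 cells/well, then exposed to library compounds with dopamine controls for 90 minutes at 37 degrees C. DiscoveRx reagent added for 30–60 minutes at room temperature; luminescence read, quantitative HTS format.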
D3 ag = agonists of human D3 dopamine receptor. D3R DiscoveRx beta-arrestin cells, luminescence, 90 min. max activation, %. 0.58% of 410,000 active; in the data active means max activation above about 30%; further: 0% is about no effect
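Cells at 1500/well, incubated overnight, then treated with pinned compounds (dopamine as control) for 90 min at 37 degrees C. DiscoveRx reagent added for 30 - 60 minutes at room temperature; luminescence read.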
D1 ag = human D1 receptor agonism. activation, % at 2 µM. 1% of 360,000 active. AID 504660. HEK293 T-REx D1 cells, calcium flux, agonist mode. P21728; in the data active means activation above about 30%; further: 0% is about no effect
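Tetracycline-induced HEK293 TREx D1 cells, force-coupled to calcium signalling, were dye-loaded with a no-wash calcium kit. Compound was pin-added after a 10 s baseline. Fluorescence was read kinetically at 1 cycle/s for 180 s, with calcium rises flagged as agonism.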
An asterisk follows results filed as active; ? = inconclusive; nt = no result given; ! = not active in a repeat. Only some compounds are listed: those with a hit (about 6.1% of all), similar ones and a draw of the others.

SMILES | D1 potentiator | D1 antagonist | D3 antag | D3 ag | D1 ag
COc1ccc(Cl)cc1N/C(N)=N/c1nc(C)cc(C)n1 | -6 | -70* | -22 | 15 | 12
CCOc1ccc(NC(=O)Cn2c(=O)cc(C)c3c(C)nn(-c4ccc(CC)cc4)c32)cc1 | 7 | -7 | nt | -15 | 3
CCN(Cc1ccccc1)C(=O)c1cc(-c2ccccc2)n[nH]1 | -1 | -5 | nt | -7 | 1
COc1cccc(CNC(=O)c2ccc(-n3c(C)cc4c3CCCC4)cc2)c1 | 2 | -10 | nt | -4 | -1
COc1ccccc1-c1cc(C(F)(F)F)nc(S(=O)(=O)CCCC(=O)NC(C)C)n1 | -2 | -6 | -67* | 0 | 0
CCCc1ccc(/C=C2\C(=O)c3ccccc3C(O)=C2C(=O)OCC)cc1 | -1 | -15 | nt | nt | 4
CCN(CC)c1ccc(C(=O)NNC(=O)CCl)cc1 | -2 | -2 | -126* | -35 | 2
CCCc1ccc(-c2cc(C(=O)N3CCN(c4ccccn4)CC3)c3ccccc3n2)cc1 | -1 | -28 | 39 | 44* | 8
CCc1cccc(NC(=O)Cn2c(=O)n3nc(-c4cccc(F)c4)nc3c3ccccc32)c1 | -4 | nt | nt | -6 | -3
CC(=O)N1CCN(C(=O)c2cccc(S(=O)(=O)N3CCN(c4ccc(F)cc4)CC3)c2)CC1 | -8 | 0 | 8 | 2 | 53*
Nc1c(S(=O)(=O)c2cccc(Cl)c2)c2nc3ccccc3nc2n1/N=C/c1ccc(O)c(O)c1 | -5 | -34* | nt | nt | 1
C=C1C(=C/C=C2\CCC[C@]3(C)[C@@H]([C@H](C)CCCC(C)C)CC[C@@H]23)C[C@@H](O)C[C@@H]1O | nt | nt | nt | 0 | nt
OC(CN1CCN(c2cccc(Cl)c2)CC1)c1ccccc1 (stereo unspecified) | -9 | -35* | ? | 21 | 4
COc1nnc(-c2ccc(N3CCCCC3)c(NC(=O)c3ccccc3Cl)c2)c2ccccc12 | -5 | -4 | nt | 1 | 1
COc1ccc(Nc2nc3ccccc3n3c(N)nnc23)cc1 | -1 | 8 | nt | 6 | 1
COC(=O)c1c(-c2cccs2)csc1NC(=O)c1ccc(OC)c(OC)c1 | -2 | 1 | nt | 24 | 3
NC(=O)c1c(NC(=O)c2ccccc2)sc2c1CCN(Cc1ccccc1)C2 | -10 | -9 | 11 | 0 | 216*
CC1Nc2ncnc(N3CCN(c4ccccc4)CC3)c2N(Cc2ccc(Cl)cc2)C1=O (stereo unspecified) | -1 | -12 | -166* | -81 | 1
O=C(O)c1ccc(C=C(c2nc3ccccc3s2)c2nc3ccccc3s2)cc1 | -1 | -11 | ? | -13 | 0
Cc1cccc(N2CCN(Cc3nc(-c4ccccc4Cl)oc3C)CC2)n1 | -7 | -31* | 6 | -20 | 1
Cc1ccc(C)c(CN2C(=O)c3ccccc3S(=O)c3ccc(C(=O)NCc4ccco4)cc32)c1 (stereo unspecified) | 1 | -1 | nt | -10 | 4
Cc1ccc(C)c(NC(=O)CSc2cn(CC(=O)N3CCCC3)c3ccccc23)c1 | -7 | -1 | nt | -13 | 0
Cc1noc(C)c1S(=O)(=O)NCCc1csc2nc(-c3ccc(Cl)cc3)nn12 | -3 | nt | nt | -8 | 16
COc1cccc2cc(C(=O)NCCc3c(C)[nH]c4ccc(F)cc34)c(=O)oc12 | -4 | -4 | nt | -7 | 0
CCCCNCCOCCSc1ccc(Cl)cc1 | -6 | -8 | -81* | -7 | 17
SMILES | D1 potentiator | D1 antagonist | D3 antag | D3 ag | D1 ag
COc1ccc(S(=O)(=O)NC2CCc3ccccc32)cc1OC (stereo unspecified) | -5 | -37* | 6 | 1 | 11
COc1ccc(/C=N/n2c(=S)n(C)c3ccccc32)cc1OC | 1 | nt | 47 | 63* | 0
COc1ccc(/C=C(\C#N)c2nc3ccccc3[nH]2)cc1O | 0 | -7 | 1 | 2 | 2
O=C(NC1CCCCC1)c1ccc2c(c1)OCCO2 | -4 | -12 | -12 | -12 | 0
CC(=O)N1CCN(C(c2ccccc2)c2ccccc2)CC1 | nt | nt | 6 | 19 | nt
CC(C)(C)C(=O)NC(=S)NNC(=O)c1ccc(Cl)cc1Cl | 8 | 111 | -8 | 6 | 397*
CC(=O)c1ccc2c(c1)OCCOCCOCCOCCOCCO2 | -8 | -17 | -9 | -5 | 3
COc1ccc(C)cc1NC(=O)C1COc2ccccc2C1 (stereo unspecified) | 0 | 6 | nt | 8 | 2
CN(c1ccccc1)S(=O)(=O)c1ccc(C(=O)N2CCCC2)cc1 | -8 | -16 | 9 | 3 | 1
COc1ccc(N(CC(=O)Nc2c(C)n(C)n(-c3ccccc3)c2=O)S(=O)(=O)c2ccc(C)cc2)cc1OC | 4 | -11 | -111* | 5 | 1
COc1ccc(NS(=O)(=O)c2cc3[nH]c(=O)c(=O)[nH]c3cc2C)cc1Cl | 1 | 6 | nt | -1 | 0
CCCn1c(SC(C(=O)Nc2cc(C)ccc2OC)c2ccccc2)nc2ccccc2c1=O (stereo unspecified) | 1 | -96* | 56 | 7 | 1
COCc1[nH][nH]c(=O)c1C=Nc1ccc(OC(F)(F)F)cc1 | -4 | -33* | 16 | 2 | 2
CN1CCC(OC2c3ccccc3CCc3ccccc32)CC1 | nt | nt | -99* | -2 | nt
Cc1oc2c(c(=O)c1C)C(=O)CC(c1ccccc1)C2 (stereo unspecified) | -1 | 28 | 9 | 4 | 0
COc1ccc(C(=O)N2CCC(C(=O)Nc3ccc(Cl)cc3)CC2)cc1 | -3 | -42* | nt | -5 | 16
CCCCC(CC)CO (stereo unspecified) | nt | nt | 0 | 4 | nt
Cc1cccc(NC(=O)Oc2ccc(Cl)c3cccnc23)c1 | nt | nt | -120* | -30 | nt
Cc1c(/C=N/NC(=O)c2cccs2)c2ccccc2n1Cc1ccccc1Cl | -10 | -99* | -3 | -10 | 2
CCN(Cc1ccccc1)C(c1cccs1)c1nnnn1C1CCCCC1 (stereo unspecified) | -3 | 12 | 10 | -2 | 7
